Bioassay records as filed in PubChem.
An excerpt weighted towards active compounds, which were near 4.1% of everything screened.
hcDAF-12 act: H. contortus DAF-12 nuclear receptor activators, primary screen, cell-based, luminescence, HEK293, lit1-tk-luc reporter; HEK293 hcDAF-12 lit1-tk-luc reporter; 0% DMSO, 100% Δ7-dafachronic acid; AID 652067, 2013; activation, % at 6.8 µM; 1.4% of 370,000 active;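 active = activation above the mean of all tested compounds plus 3 SD, cut at about 5.5% in these data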;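 note: 100% = response to 3 µM Δ7-dafachronic acid high control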
hgDAF12 agonist: H. glycines DAF-12 receptor agonists, primary screen, cell-based, luminescence, HEK293, GAL4 fusion, UAS-luciferase. activation, % at 6.8 µM. HEK293 GAL4-hgDAF12 UAS-luciferase reporter, agonist luminescence; normalized to butyrate control. 1.8% of 370,000 active. AID 687014, 2013. Nuclear hormone receptor DAF-12 (Heterodera glycines), GAL4 fusion;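 active = activation above a cutoff set at the mean of all screened compounds plus 3 SD, cut at about 10% in these data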;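 note: 0% = DMSO wells and 100% = sodium butyrate wells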
DAX1 inh-1: DAX1 (NR0B1) inhibitors on StAR promoter, primary screen, cell-based, luminescence, SF-1 (NR5A1), full-length DAX-1; HEK293T StAR-luciferase reporter, SF-1/DAX-1 repression relief; inhibition, % at 6.8 µM; 1.1% of 370,000 active; AID 652010, 2013;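 active = inhibition above the mean over all tested compounds plus 3 SD, cut at about 3.6% in these data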;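 note: 0% = DAX-1 cells with DMSO and 100% = cells lacking DAX-1 with DMSO; higher inhibition means more luminescence from relief of DAX-1 repression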
DAX1 inh-2: DAX1 (NR0B1) inhibitors, primary screen, cell-based, HEK293, Gal4-DAX1, luciferase luminescence; Nuclear receptor subfamily 0 group B member 1 (Homo sapiens), P51843; HEK293 Gal4-DAX1 luciferase reporter; inhibition, % at 6.75 µM; 0.99% of 340,000 active;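 active = inhibition above the mean over all tested compounds plus 3 SD, cut at about 4.2% in these data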;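 note: 0% = DAX1-transfected cells with DMSO and 100% = empty-vector control cells with DMSO; inhibition shows as a rise in luminescence from relieved DAX1 repression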
Target sequence (P51843 207-470 limits assumed): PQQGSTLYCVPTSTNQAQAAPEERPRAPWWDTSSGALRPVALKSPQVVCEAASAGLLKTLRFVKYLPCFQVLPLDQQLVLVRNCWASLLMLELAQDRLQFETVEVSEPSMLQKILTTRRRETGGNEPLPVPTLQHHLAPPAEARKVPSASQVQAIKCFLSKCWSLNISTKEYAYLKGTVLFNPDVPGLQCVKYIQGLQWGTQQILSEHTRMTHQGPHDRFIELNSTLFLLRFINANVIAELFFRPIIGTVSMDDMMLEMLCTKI
ssDAF12 agonist: S. stercoralis DAF-12 nuclear receptor activators, primary screen, cell-based, luminescence, HEK293, GRIP1 co-expression, lit1-tk-luc; AID 652126, 2013; Nuclear hormone receptor DAF-12 (Strongyloides stercoralis); activation, % at 6.8 µM; HEK293 ssDAF-12/GRIP1 lit1-tk-luc reporter; % of 3 µM dafachronic acid response; 1% of 370,000 active;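 active = activation above the mean over all tested compounds plus 3 SD, cut at about 0.9% in these data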;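 note: 0% = DMSO-only wells and 100% = 3 µM delta7-dafachronic acid wells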
DAX1 inh confirm: DAX1 (NR0B1) inhibitors relieving SF-1 repression, confirmation, cell-based, luminescence, HEK293T, full-length DAX-1, SF-1 activated StAR promoter; AID 652134, 2013; HEK293T StAR-promoter luciferase reporter, SF-1/DAX-1 repression; inhibition, % at 6.8 µM; shares compounds with DAX1 inh-1; 87% of 2,400 active;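 active = inhibition above the average of every tested compound plus 3 SD, cut at about 3.8% in these data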;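 note: 0% = DAX-1 cells with DMSO and 100% = no DAX-1 control cells with DMSO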
SF1 AF2mut Luc: StAR reporter signal changes without DAX1, counter-screen for DAX1 inhibitor project, cell-based, luminescence, AF-2 mutant SF-1, transactivation. AID 652136, 2013. HEK293 StAR-luciferase, SF-1 AF2 mutant. shares compounds with DAX1 inh-1. 78% of 2,400 active. inhibition, % at 6.8 µM;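 active = inhibition above the mean of all tested compounds plus 3 SD, cut at about 3% in these data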;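 note: 0% = DAX-1 transfected cells with DMSO and 100% = cells without DAX-1 with DMSO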
LXR ag: LXR agonists, Gal4 luciferase reporter, confirmation, counter-screen for hcDAF-12 agonist project, cell-based, luminescence, HEK293, H. contortus campaign | 3,400 tested, under 10 active | activation, % at 6.8 µM | shares compounds with hcDAF-12 act | HEK293 Gal4-LXR tk-luc reporter, 24 h; normalized: DMSO 0%, positive control 100%;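 active = mean percent activation of the reporter above a cutoff set as the average over tested compounds plus their standard deviation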
Target sequence (P55055 whole entry, looked up, the tested form may be a part): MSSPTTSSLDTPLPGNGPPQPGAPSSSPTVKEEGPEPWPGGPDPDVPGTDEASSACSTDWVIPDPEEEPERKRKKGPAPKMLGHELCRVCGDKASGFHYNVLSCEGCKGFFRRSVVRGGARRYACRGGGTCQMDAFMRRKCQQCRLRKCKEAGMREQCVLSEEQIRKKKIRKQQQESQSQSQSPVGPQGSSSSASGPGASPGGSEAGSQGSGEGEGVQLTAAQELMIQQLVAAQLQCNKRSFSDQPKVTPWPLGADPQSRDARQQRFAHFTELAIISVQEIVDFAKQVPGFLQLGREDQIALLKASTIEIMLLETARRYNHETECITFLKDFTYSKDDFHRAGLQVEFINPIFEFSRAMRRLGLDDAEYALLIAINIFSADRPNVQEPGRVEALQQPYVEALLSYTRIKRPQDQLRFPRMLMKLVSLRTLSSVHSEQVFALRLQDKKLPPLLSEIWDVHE
hcDAF12 conf: H. contortus DAF-12 receptor agonists, confirmation, cell-based, luminescence, HEK293, lit1-tk-luc, triplicate; shares compounds with hcDAF-12 act; activation, % at 6.8 µM; 61% of 3,400 active; HEK293 hcDAF-12 lit1-tk-luc reporter; % of Δ7-dafachronic acid response; AID 743032, 2013;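 active = mean activation across triplicate tests above the threshold derived from the earlier primary screen, cut at about 5.5% in these data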;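 note: 0% = DMSO only wells and 100% = 3 µM Δ7-dafachronic acid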
hgDAF12 ag: H. glycines DAF-12 receptor agonists, confirmation, cell-based, luminescence, HEK293, GAL4-LBD fusion | HEK293 GAL4-hgDAF12 luciferase reporter, agonist mode; percent of butyrate response | AID 743050, 2013 | 80% of 3,300 active | activation, % at 6.8 µM | shares compounds with hgDAF12 agonist;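 active = mean activation over triplicate wells above the hit cutoff derived from the earlier primary screen, cut at about 11% in these data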;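 note: 0% = DMSO low control and 100% = 2 mM sodium butyrate high control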
LXR ag 2: LXR agonists, Gal4 luciferase reporter, confirmation, counter-screen for hgDAF-12 agonist project, cell-based, luminescence, HEK293, H. glycines campaign; AID 743051, 2013; 3,300 tested, under 10 active; shares compounds with hgDAF12 agonist; activation, % at 6.8 µM; 24 h;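 active = mean activation of the triplicate above a set limit carried over from the primary screen, none filed active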
* hit, by the source's call; / = no result shown.

SMILES	hcDAF-12 act	hgDAF12 agonist	DAX1 inh-1	DAX1 inh-2	ssDAF12 agonist	LXR ag	hcDAF12 conf	others
c1ccc2nc3c(ccc4ccccc43)cc2c1	11.9*	20.6*	4.5*	1.8	0.9*	1.3	11.5*	DAX1 inh confirm=11.5*;SF1 AF2mut Luc=10.0*;hgDAF12 ag=16.4*;LXR ag 2=0.6
Cc1cc(Nc2ccc(C)c(Cl)c2)nc(N2CCOCC2)n1	-2.2	-0.6	0.1	/	-1.0	/	/
Cc1ccc(OCc2nc(-c3ccccn3)no2)cc1	8.9*	17.6*	5.1*	0.5	0.9*	0.8	3.3	DAX1 inh confirm=16.1*;SF1 AF2mut Luc=7.2*;hgDAF12 ag=15.4*;LXR ag 2=0.8
COc1ccc(C(=O)CC(=O)c2ccc(C(C)(C)C)cc2)cc1	-0.9	5.4	0.9	-0.7	-1.2	/	/
O=C(Nc1ccc2c(c1)OCCO2)c1cc2ccccc2o1	12.2*	20.1*	5.7*	0.0	1.0*	1.8	8.1*	DAX1 inh confirm=20.1*;SF1 AF2mut Luc=8.3*;hgDAF12 ag=16.9*;LXR ag 2=1.1
O=C(Nc1ccc2c(c1)OCCO2)c1cccs1	8.3*	18.9*	4.7*	-0.3	0.6	1.4	4.0	DAX1 inh confirm=14.5*;SF1 AF2mut Luc=7.6*;hgDAF12 ag=13.4*;LXR ag 2=0.6
O=C(CNC(=O)c1ccco1)Nc1ccc(F)c(Cl)c1	-2.1	-2.1	0.2	-0.6	-1.0	/	/
CCOc1cc(/C=N/NC(=O)c2ccc(NC(=O)C3CC3)cc2)ccc1O	2.8	-1.8	-2.2	-0.3	-0.7	/	/
O=C(/C=C/c1ccco1)NCc1ccc2c(c1)OCO2	0.3	2.5	1.3	-0.8	-1.7	/	/
O=C1c2ccccc2C(=O)C1c1ccnc2ccccc12	24.1*	21.1*	5.3*	2.3	5.1*	1.5	17.5*	DAX1 inh confirm=-2.0;SF1 AF2mut Luc=-4.0;hgDAF12 ag=7.7;LXR ag 2=1.0
O=C(O)C(=O)/C(=C\c1ccc(Cl)cc1)c1ccc2ccccc2n1	14.1*	14.2*	7.8*	2.3	2.5*	0.8	11.1*	DAX1 inh confirm=9.1*;SF1 AF2mut Luc=4.6*;hgDAF12 ag=0.6;LXR ag 2=0.5
Cc1ccccc1C1=CC(=O)CC(C)(C)C1=O	-0.2	0.8	0.1	/	-1.2	/	/
COc1cccc2sc(N(C)c3ccccc3)nc12	6.5*	13.3*	4.6*	1.9	0.7	/	/	DAX1 inh confirm=10.7*;SF1 AF2mut Luc=6.4*;hgDAF12 ag=15.0*;LXR ag 2=1.0
O=C(NN=C1C2CC3CC(C2)CC1C3)c1cccs1	5.0	14.5*	7.4*	3.0	0.1	/	/	DAX1 inh confirm=2.5;SF1 AF2mut Luc=1.4;hgDAF12 ag=1.4;LXR ag 2=0.0
COc1ccc(/C=N/Nc2nc3ccccc3o2)cc1O	12.4*	14.9*	5.5*	0.3	0.8	1.0	6.6*	DAX1 inh confirm=5.4*;SF1 AF2mut Luc=2.1;hgDAF12 ag=6.9;LXR ag 2=0.6
Nc1[nH]c(C(=O)c2ccccc2)c(-c2cccnc2)c1C(=O)NCCc1c[nH]c2ccccc12	2.9	2.4	/	/	-1.2	/	/
C[C@H]1COc2cc(N3CCCC3)ccc2S(=O)(=O)N1C	-1.2	-2.5	-1.1	/	-1.3	/	/
C[C@H](O)[C@@H]1CN2CCc3ccc(-c4ccc5c(c4)OCO5)cc3[C@@H]2C[C@@H]1N(C)Cc1cc(Cl)cc(Cl)c1	-0.8	0.9	0.1	/	-0.5	/	/
O=C(OCC(=O)N1CCc2ccccc21)c1ccccc1[N+](=O)[O-]	7.5*	17.8*	7.1*	1.5	2.6*	1.5	8.4*	DAX1 inh confirm=16.8*;SF1 AF2mut Luc=9.6*;hgDAF12 ag=16.5*;LXR ag 2=0.8
CC(C)(C)c1ccc(-c2nnc(SCC(=O)Nc3ccccc3-c3ccccc3)n2Cc2ccco2)cc1	-1.2	-2.4	-0.3	/	-2.0	/	/
COc1ccccc1C=C1CCc2ccccc2C1=O	7.2*	18.0*	8.6*	/	0.3	1.8	7.5*	DAX1 inh confirm=3.9*;SF1 AF2mut Luc=0.7;hgDAF12 ag=13.4*;LXR ag 2=0.8
COC(=O)c1cc(=O)nc(NN=C(C)C)s1	-0.5	3.5	-0.1	/	-0.9	/	/
Cc1cc(NC(=O)CSc2c[nH]c3ccccc23)no1	4.8	4.2	-0.1	0.6	0.3	/	/
Cn1c(-c2ccccc2)c(/C=N/NC(=O)c2ccc(O)cc2)c2ccccc21	0.8	14.3*	4.5*	8.7*	-0.1	/	/	DAX1 inh confirm=12.0*;SF1 AF2mut Luc=7.6*;hgDAF12 ag=21.9*;LXR ag 2=0.4
CC(=O)N(C)c1ccc(N=Nc2c(C)[nH]n(C(N)=S)c2=O)cc1	6.5*	16.2*	4.8*	4.0	0.3	/	/	DAX1 inh confirm=12.3*;SF1 AF2mut Luc=5.3*;hgDAF12 ag=17.0*;LXR ag 2=0.9
Cc1ccc(NC(=O)Cc2ccc(OC(F)F)cc2)c(S(=O)(=O)N2CCOCC2)c1	-0.4	-2.4	-2.2	/	-1.8	/	/
O=C(C[C@@H]1C[C@@H]2c3cc(NC(=O)c4ccc5c(c4)OCO5)ccc3O[C@@H]2[C@@H](CO)O1)NCc1cccnc1	-1.6	-3.3	-0.8	/	-0.9	/	/
Nn1c(SCC(=O)Nc2ccc(OCc3ccccc3)cc2)nnc1-c1cc(-c2ccc(Cl)cc2)n[nH]1	1.1	1.4	-1.7	/	-0.8	/	/
COC(=O)CC1COc2ccccc2N1C(=O)c1ccc(OC)cc1 (centres undefined)	-0.9	1.4	-0.5	0.5	-0.8	/	/
